TDP1 cell CPT: qHTS for Inhibitors of human tyrosyl-DNA phosphodiesterase 1 (TDP1): qHTS in cells in presence of CPT; Potency, µM (highest dose often 46.2 µM), for the others: at the highest dose activity change, negative = growth inhibition, hits mostly inhibitors; hit rate 12% among 420,000; chicken DT40 Tdp1-/-;hTDP1 cells + 20 nM CPT, ATP luminescence, 48 h; further: potency means the concentration at half of the fitted maximal effect; nearly all actives have a fitted effect of over 55% in size
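Chicken DT40 Tdp1-/- cells complemented with human TDP1, 400 cells/well, exposed to compounds plus 20 nM camptothecin for at least 48 h at 37 C; viability read as ATP content by CellTiter-Glo luminescence.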
IL1B secr inh: qHTS for Inhibitors of Inflammasome Signaling: IL-1-beta AlphaLISA Primary Screen; THP-1 LPS/ATP IL-1B secretion, AlphaLISA, 16 h; hits give low values; activity change, % at 57.5 µM; hit rate 4.7% among 360,000; in the data active means activity change below about -50%; inconclusive means mostly about -30% to -49%
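Secreted IL-1B measured by AlphaLISA bead assay after 16 h compound exposure of THP-1 cells; compounds (final up to 57.5 uM) added 1 h before LPS (250 ng/mL) and ATP (1.25 mM) stimulation; lower signal means less secretion.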
TDP1 cell noCPT: qHTS for Inhibitors of human tyrosyl-DNA phosphodiesterase 1 (TDP1): qHTS in cells in absence of CPT. hit rate 15% among 420,000. AID 686978, 2013. Potency, µM (titrated, usually from 46.2 µM), inactives show at the top dose activity change, negative = growth inhibition, hits mostly inhibitors. DT40 Tdp1-/- hTDP1 cells, no CPT, ATP luminescence, 48 h; further: potency means the concentration at half of the fitted maximal effect; nearly all actives have a fitted effect of over 55% in size
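A cellular qHTS used chicken DT40 cells lacking endogenous Tdp1 but carrying stably transfected human TDP1. Compounds were applied without camptothecin, and cell growth kinetics were judged by ATP-dependent luminescence after ≥48 hr.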
LDHA inh: qHTS assay for inhibitors of human lactate dehydrogenase; L-lactate dehydrogenase A chain (Homo sapiens), P00338; purified LDHA, NADH/diaphorase-resazurin fluorescence; hits give low values; activity change, % (values are at about 110 or 230 µM); hit rate 0.15% among 480,000; AID 1347041, 2019; in the data active means activity change below about -30%; inconclusive means mostly about -25% to -30%;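 further: plate controls were DMSO wells for no effect and wells without enzyme for full effect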
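Remaining NADH was detected by diaphorase (0.133 mg/mL) converting 37 µM resazurin to fluorescent resorufin, read at 0 and 20 minutes. The preceding 5-minute room-temperature reaction used 2 nM LDHA, 0.2 mM sodium pyruvate and 0.06 mM NADH at pH 7.4.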
Gal4-VP16 FLuc: VP16 counterscreen qHTS for inhibitors of ROR gamma transcriptional activity. hit rate 3.5% among 310,000. Potency, µM (doses to about 53.6 µM), for inactives: top-dose activity, negative = inhibition, most hits filed as inhibitors. Drosophila S2 Gal4-VP16 UAS-luciferase, luminescence, 20 h;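 further: Gal4-VP16 expression switched on by copper sulfate through the metallothionein promoter; potency means the concentration at half of the fitted maximal effect; nearly all actives have a fitted effect of over 50% in size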
RORg inh: qHTS for inhibitors of ROR gamma transcriptional activity. Nuclear receptor ROR-gamma (Mus musculus), P51450. Drosophila S2 Gal4-RORgamma UAS-luciferase reporter, 20 h. Potency, µM (series often up to 53.6 µM), inactives show top-dose activity change, negative = inhibition, hits mostly inhibitors. hit rate 5.4% among 310,000; further: potency means the concentration at half of the fitted maximal effect; nearly all actives have a fitted effect of over 60% in size
Target sequence (P51450 whole entry, looked up, the tested form may be a part): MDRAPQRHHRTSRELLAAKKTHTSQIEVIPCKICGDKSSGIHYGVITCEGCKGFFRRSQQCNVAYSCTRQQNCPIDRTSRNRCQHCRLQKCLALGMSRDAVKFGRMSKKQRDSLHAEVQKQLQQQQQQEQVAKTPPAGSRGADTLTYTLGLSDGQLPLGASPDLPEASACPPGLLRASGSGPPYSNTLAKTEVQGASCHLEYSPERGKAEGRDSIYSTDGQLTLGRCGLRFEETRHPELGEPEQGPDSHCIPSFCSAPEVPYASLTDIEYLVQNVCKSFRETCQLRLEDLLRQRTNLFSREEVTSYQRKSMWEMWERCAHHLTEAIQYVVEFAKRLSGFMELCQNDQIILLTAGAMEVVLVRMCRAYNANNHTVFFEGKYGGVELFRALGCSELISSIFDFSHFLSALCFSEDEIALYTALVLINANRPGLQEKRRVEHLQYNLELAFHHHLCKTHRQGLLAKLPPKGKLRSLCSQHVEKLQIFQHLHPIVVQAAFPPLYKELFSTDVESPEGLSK
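ROR gamma transcriptional activity was tracked as Gal4-UAS luciferase output in stably transfected Drosophila Schneider cells, with compound added 1 hr before 700 uM copper sulfate induction and a 20 hr ambient-temperature incubation.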
Starred values were filed as active, the others as inactive; ? = inconclusive; / = not tested or not shown; [ ] = remark or other dose. A selection: hits, their analogues and other compounds. The true share with any hit is near 18%. Unless noted, the call rests on the fitted dose curve; in most records, active means well fitted curve in the direction sought with a large enough effect; inconclusive means small, poorly fitted or top-dose-only effect, or another doubt; inactive means no such curve, though single readings can be large; an effect the other way counts as inactive or inconclusive. Unless noted, on the % scale 0 is the no-effect control and ±100 the full control effect.

SMILES	TDP1 cell CPT	IL1B secr inh	TDP1 cell noCPT	LDHA inh	Gal4-VP16 FLuc	RORg inh
CCOC(=O)c1cnn(-c2nc(C)nc3sc4c(c23)CCC4)c1N	/	/	/	/	6.2%	-2.5%[10 µM]
CCc1ccc(NC(=O)C2CCN(c3ncnc4c3sc3ncccc34)CC2)cc1	/	/	/	0.0	/	/
Cc1nc(NC(=O)c2ccccc2)sc1-c1cc(C(=O)N2CCOCC2)nn1Cc1ccccc1	20.6µM*	-3.2	-18.2%	-7.0	/	/
Cc1c(C(=O)NC2CCCCC2C)oc2ccccc12 (stereo not given)	?	23.5	?	-3.0	5.62µM*	11.2µM*
CCSC1=C(C#N)C(c2ccccc2Cl)C(C(=O)c2cccs2)C(O)(C(F)(F)F)N1 (stereo not given)	?	3.2	?	-1.4	-15.3%	-24.6%
Cc1cc2ccccc2n1CCNC(=O)c1ccc(Br)cc1	?	/	20.6µM*	2.4	/	/
COCCCn1c2nc3ccccc3nc2c2c(=O)n(Cc3ccc(Cl)cc3)cnc21	?	-15.2	18.4µM*	0.0	-11.0%	-25.2%
COc1ccc(-n2c(-c3ccc(Cl)cc3)c[n+]3c2CCCCC3)cc1	0.82µM*	0.0	0.731µM*	-0.8	-11.3%	30.9%
COc1ccc(NC(=O)c2ccc3c(c2)nnn3C2CCCC2)cc1Cl	-2.4%	/	-24.7%	-16.9	/	/
O=C(Nc1ccccc1)c1ccc(S(=O)(=O)Nc2cccc(O)c2)cc1	?	-16.2	?	-1.4	?	?
CN(C)c1ccc(C=NCCCCCCN=Cc2ccc(N(C)C)cc2)cc1	/	/	/	-6.7	/	/
CCC(CC)COC(=O)C(C#N)c1nc2ccccc2nc1N1CCN(CC)CC1 (stereo not given)	20.6µM*	-60.3*	?	10.2	-29.2%	?
c1ccc(-c2nnc(CSc3nc(C4CC4)n(-c4ccccc4)n3)o2)cc1	/	/	/	0.1	/	/
O=C(C[n+]1cc(Br)cc(Br)c1)c1ccc2ccccc2c1	-24.4%	/	?	-3.6	/	/
CCCCNC(=O)c1cc(C)nn1-c1ccccc1	1.4%	-6.7	-16.7%	-10.1	-3.6%	22.3%
CC(=O)c1ccc(NC(=S)N2CCN(CCO)CC2)cc1	1.7%	14.3	-3.3%	-7.1	-3.4%	23.9%
NC[C@@H]1O[C@H](C23CC4CC(CC(C4)C2)C3)Cc2c1ccc(O)c2O	23.1µM*	-24.6	23.1µM*	6.0	?	?
CCC(C)NC(=S)N(Cc1cc2cc(C)ccc2n2nnnc12)CC(C)(C)NC(C)C (stereo not given)	16.4µM*	6.8	16.4µM*	-12.0	/	/
CCC1=Nc2cc(C(=O)NCCc3ccc(OC)c(OC)c3)ccc2Sc2ccccc21	16.4µM*	/	23.1µM*	-4.7	/	/
COc1cc(Nc2ncc3c(n2)CCN(Cc2cccc(C)c2)C3)cc(OC)c1	3.66µM*	/	3.26µM*	3.1	/	/
Cc1cc(=O)oc2cc(NC(=O)Cc3ccccc3F)ccc12	/	/	/	-8.9	/	/

Source: PubChem BioAssay (National Center for Advancing Translational Sciences (NCATS))
